Most compounds without a hit are left out; they make up all but 6.7% or so of the library.
C diff HTS: inhibitors of Clostridium difficile growth. growth activity, negative = inhibition, % at 16 µg/mL (by protocol). Clostridium difficile clinical isolate growth, OD600, 24 h; active compounds read low. 86,000 compounds, 0.25% hits. AID 1259249;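 active = mean growth activity at or below -80% and every replicate also at or below -80%; inconclusive = mean at or below -80% but some replicate above -80%; inactive = mean growth activity above -80%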
Pf Dd2 growth: inhibitors of Plasmodium falciparum Dd2 growth | P. falciparum Dd2 growth, SYBR Green, 72 h; active compounds read low | 94,000 compounds, 2.3% hits | activity change, % at 10 µM | AID 1159554; in the data active = activity change below about -80%; inconclusive = no clear call, values can overlap the other calls
T cruzi growth-1: inhibitors of T. cruzi proliferation; inhibition, % at 8.34 µM; T. cruzi beta-gal in NIH3T3, GalScreen luminescence, 90 h; 77,000 compounds, 5.9% hits;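 active = mean inhibition above about 93%, with at least 55% of replicates each passing it, limit read from the data, passing the limit was not always enough; inconclusive = only one of those two conditions holds; inactive = neither condition holds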
T cruzi growth-2: blocks T. cruzi growth in NIH3T3 host cells; AID 651739; shares compounds with T cruzi growth-1; inhibition, % at 8.35 µM; T. cruzi beta-gal in NIH3T3, GalScreen luminescence, 90 h; 5,600 compounds, 72% hits;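 active = mean replicate inhibition above about 95% and at least 55% of replicates individually reaching it, limit read from the data; inconclusive = only one of the two criteria is met; inactive = neither criterion is met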
T cruzi growth-3: inhibitors of T. cruzi proliferation. inhibition, % at 2.09 µM. T. cruzi beta-gal in NIH3T3, GalScreen luminescence, 90 h. 5,600 compounds, 21% hits. shares compounds with T cruzi growth-1. AID 651740;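 active = mean inhibition above about 95%, with at least 55% of replicates also reaching it, limit read from the data; inconclusive = meets just one of the two conditions; inactive = meets neither condition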
NIH3T3 tox: kills mouse NIH/3T3 fibroblasts; 5,600 compounds, 14% hits; cytotoxicity (signal decrease), % at 8.35 µM; AID 651742; NIH/3T3 viability, CellTiter-Glo ATP luminescence, 90 h; shares compounds with T cruzi growth-1;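 active = mean signal decrease across replicates above about 35% based on untreated-well scatter, with enough replicates individually passing, limit read from the data; inconclusive = no rule stated though some were filed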
3T3 cytotox 2: cytotoxicity in mouse NIH/3T3 fibroblasts; shares compounds with T cruzi growth-1; NIH/3T3 viability, CellTiter-Glo ATP luminescence, 90 h; inhibition, % at 24.9 µM; 5,600 compounds, 56% hits; AID 651744;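 active = mean loss of cell viability signal at or above a set limit, and enough replicates individually reaching it; inconclusive = meets only the mean limit or only the replicate share; inactive = meets neither condition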
Of the large screens only hits and unclear results are named; the others gave an inactive call (follow-up assays come after a bar, where shown).

C[C@@H]1CCCCO[C@@H](CN(C)S(=O)(=O)c2ccccc2)[C@@H](C)CN([C@H](C)CO)C(=O)c2cc(NC(=O)Nc3ccc(F)cc3)ccc2O1	none
COc1ccccc1NC(=O)N(C)C[C@@H]1OCc2ccccc2-c2c(n(C)c3ccccc23)C(=O)N([C@@H](C)CO)C[C@@H]1C	none (no result: C diff HTS)
C[C@@H](O)C#Cc1ccc([C@@H]2[C@H](CO)N3CCCCN(C(=O)c4cccc(F)c4)C[C@@H]23)cc1	none
CC(C)CC#Cc1ccc2c(c1)O[C@H](CN(C)C(=O)c1ccccc1)[C@H](C)CN([C@@H](C)CO)S2(=O)=O	T cruzi growth-1 118 | T cruzi growth-2 104 | T cruzi growth-3 98 | NIH3T3 tox inactive | 3T3 cytotox 2 106
COc1ccc(NC(=O)N(C)C[C@H]2OCc3ccccc3-c3c(n(C)c4ccccc34)C(=O)N([C@H](C)CO)C[C@H]2C)c(OC)c1	none
N#C[C@H]1[C@H](c2ccc(C#CC3CCCC3)cc2)[C@H](CO)N1C(=O)Cc1ccccn1	none (no result: T cruzi growth-1)
CCC(=O)N1CC[C@@H]2[C@@H](CO)N(C)c3ccc(-c4ccc(C#N)cc4)cc3[C@@H]21	none
C/C=C/c1ccc([C@@H]2[C@H](CO)N[C@H]2CN(CC)C(=O)c2ccccn2)cc1	none
COCC(=O)NC[C@@H]1[C@H](c2ccc(C3=CCCC3)cc2)[C@@H](CO)N1C(C)=O	T cruzi growth-1 108 | T cruzi growth-2 inactive | T cruzi growth-3 inactive | NIH3T3 tox inactive | 3T3 cytotox 2 inactive
O=C(NC1CCCC1)[C@H]1[C@H](CO)[C@H]2Cn3c(cccc3=O)[C@H]2N1CC1CCOCC1	none (no result: T cruzi growth-1)
C[C@@H]1CN([C@@H](C)CO)S(=O)(=O)c2ccc(-c3ccncc3)cc2O[C@H]1CN(C)C(=O)c1ccc2c(c1)OCO2	T cruzi growth-1 106.1 | T cruzi growth-2 99.1 | T cruzi growth-3 inactive | NIH3T3 tox inactive | 3T3 cytotox 2 inactive
O=C(NC[C@H]1[C@H](c2ccccc2)[C@@H](CO)N1C(=O)C1CC1)NC1CCCC1	T cruzi growth-1 117 | T cruzi growth-2 inactive | T cruzi growth-3 inactive | NIH3T3 tox inactive | 3T3 cytotox 2 inactive
CC(C)NC(=O)N(C)C[C@H]1Oc2ccc(NS(=O)(=O)c3ccc(F)cc3)cc2CC(=O)N([C@H](C)CO)C[C@@H]1C	T cruzi growth-1 103.3 | T cruzi growth-2 inactive | T cruzi growth-3 inactive | NIH3T3 tox inactive | 3T3 cytotox 2 inactive
C[C@H]1CN([C@@H](C)CO)S(=O)(=O)c2ccc(C#Cc3ccncc3)cc2O[C@H]1CN(C)C	none
CC(C)C#Cc1ccc2c(c1)O[C@H](CN(C)C(=O)c1ccncc1)[C@H](C)CN([C@H](C)CO)S2(=O)=O	none
OC[C@H]1Nc2ccc(-c3cccc(F)c3)cc2[C@H]2[C@@H]1CCN2Cc1ccncc1	T cruzi growth-1 106 | T cruzi growth-2 104 | T cruzi growth-3 inactive | NIH3T3 tox inactive | 3T3 cytotox 2 92
CC=Cc1ccc2n(c1=O)C[C@@H]1[C@@H](CO)[C@H](C(=O)N[C@@H](C)c3ccccc3)N(C(=O)c3cnccn3)[C@H]21 (mixture of isomers)	none (no result: Pf Dd2 growth)
C[C@@H]1CCCCO[C@H](CN(C)S(=O)(=O)c2ccc(F)cc2)[C@@H](C)CN([C@@H](C)CO)C(=O)c2cc(NC(=O)Nc3ccc(F)cc3)ccc2O1	T cruzi growth-1 100.1 | T cruzi growth-2 108.1 | T cruzi growth-3 inactive | NIH3T3 tox inactive | 3T3 cytotox 2 50.9
CN(C)C(=O)c1cccc(-c2ccc([C@@H]3[C@@H](CO)N4CCCCN(S(C)(=O)=O)C[C@@H]34)cc2)c1	T cruzi growth-1 99.3 | T cruzi growth-2 inconclusive | T cruzi growth-3 inactive | NIH3T3 tox inactive | 3T3 cytotox 2 inactive
C[C@H]1CN([C@@H](C)CO)C(=O)c2cc(NS(=O)(=O)c3ccccc3)ccc2O[C@H]1CN(C)Cc1ccc(-c2ccccc2)cc1	none
CCCC#Cc1ccc2c(c1)O[C@H](CN(C)Cc1ccccn1)[C@@H](C)CN([C@@H](C)CO)S2(=O)=O	T cruzi growth-1 inconclusive (no result: Pf Dd2 growth) | T cruzi growth-2 99.4 | T cruzi growth-3 inconclusive | NIH3T3 tox inactive | 3T3 cytotox 2 103.3
COc1ccc(CN(C)C[C@H]2OCCCC[C@H](C)Oc3ccc(NC(=O)Nc4ccc(OC)cc4)cc3C(=O)N([C@@H](C)CO)C[C@H]2C)cc1	none (no result: C diff HTS)
C[C@@H]1CN([C@@H](C)CO)C(=O)c2cc(NC(=O)CCCN(C)C)ccc2O[C@@H]1CN(C)Cc1ccc2c(c1)OCO2	none (no result: T cruzi growth-1)
CNC[C@H]1Oc2cc(C#Cc3cccc(F)c3)ccc2S(=O)(=O)N([C@H](C)CO)C[C@@H]1C	T cruzi growth-1 inconclusive | T cruzi growth-2 104 | T cruzi growth-3 inactive | NIH3T3 tox inactive | 3T3 cytotox 2 105
COc1ccccc1-c1ccc2c(c1)O[C@@H](CN(C)C(C)=O)[C@H](C)CN([C@H](C)CO)S2(=O)=O	none
CN1c2ccc(C3=CCCCC3)cc2[C@@H]2[C@@H](CCN2S(=O)(=O)c2ccc(F)cc2)[C@H]1CO	none
C[C@H](O)C#Cc1ccc2c(c1)O[C@H](CN(C)C(=O)Nc1ccccc1)[C@@H](C)CN([C@H](C)CO)S2(=O)=O	none
COc1ccccc1CNC(=O)C[C@H]1C[C@H]2c3cc(NC(=O)CN(C)C)ccc3O[C@H]2[C@@H](CO)O1	none (no result: C diff HTS)
C[C@H](CO)N1C[C@H](C)[C@@H](CN(C)S(=O)(=O)c2ccc(Cl)cc2)OCCCC[C@H](C)Oc2ccc(NC(=O)C3CCCCC3)cc2C1=O	T cruzi growth-1 107 | T cruzi growth-2 104 | T cruzi growth-3 inactive | NIH3T3 tox inactive | 3T3 cytotox 2 inactive
CC(C)C#Cc1ccc2c(c1)O[C@H](CN(C)C(=O)CC1CC1)[C@H](C)CN([C@H](C)CO)S2(=O)=O	none
C[C@H](CO)N1C[C@H](C)[C@H](CN(C)S(=O)(=O)c2ccc(F)cc2)OCCCC[C@H](C)Oc2ccc(NC(=O)Nc3ccc(F)cc3)cc2C1=O	T cruzi growth-1 103 | T cruzi growth-2 103 | T cruzi growth-3 inactive | NIH3T3 tox inactive | 3T3 cytotox 2 45
C[C@@H]1CCCCO[C@@H](CN(C)C(=O)Nc2ccccc2)[C@H](C)CN([C@H](C)CO)C(=O)c2cc(NS(=O)(=O)c3ccc(Cl)cc3)ccc2O1	none
COc1ccc2c3c([nH]c2c1)[C@@H](CO)N(Cc1cccnc1)CC31CN(C(=O)c2cccnc2)C1	none (no result: T cruzi growth-1)
C[C@H]1CN([C@@H](C)CO)C(=O)Cc2cc(NC(=O)C3CC3)ccc2O[C@H]1CN(C)S(=O)(=O)c1cn(C)cn1	none
